Assay [1] has as its target Platelet-derived growth factor receptor beta (Homo sapiens) (UniProt P09619). The settings on record: at 1 µM.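 Also: each value is a mean percent inhibition.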
For assay [2], the target named is Tyrosine-protein kinase FRK (Homo sapiens) (UniProt P42685). The settings on record: at 0.1 µM.
The target is the same in assay [3]. The settings on record: at 1 µM.
The target of assay [4] is Protein-tyrosine kinase 2-beta (Homo sapiens) (UniProt Q14289). The settings on record: at 0.1 µM.
The target is the same in assay [5]. The settings on record: at 1 µM.
The target of assay [6] is Proto-oncogene tyrosine-protein kinase receptor Ret (Homo sapiens) (UniProt P07949). As to conditions: at 0.1 µM.
The target is the same in assay [7]. The settings on record: at 1 µM.
In assay [8] the test system is Proto-oncogene tyrosine-protein kinase receptor Ret (Homo sapiens), P07949 [V804L]. As to conditions: at 0.1 µM.
Assay [9] shares this test system. As to conditions: at 1 µM.
Assay [10] concerns Proto-oncogene tyrosine-protein kinase receptor Ret (Homo sapiens), P07949 [Y791F]. As to conditions: at 0.1 µM.
Assay [11] has the same test system. The settings on record: at 1 µM.
Assay [12] concerns the target Macrophage-stimulating protein receptor (Homo sapiens) (UniProt Q04912). The settings on record: at 0.1 µM.
Assay [13] shares this target. The settings on record: at 1 µM.
The target of assay [14] is Proto-oncogene tyrosine-protein kinase ROS (Homo sapiens) (UniProt P08922). As to conditions: at 0.1 µM.
Assay [15] shares this target. As to conditions: at 1 µM.
The target in assay [16] is Proto-oncogene tyrosine-protein kinase Src (Homo sapiens) (UniProt P12931). As to conditions: at 0.1 µM.
The target is the same in assay [17]. As to conditions: at 1 µM.
Assay [18] concerns the target Tyrosine-protein kinase Srms (Homo sapiens) (UniProt Q9H3Y6). The settings on record: at 0.1 µM.
For assay [19] the target is unchanged. The settings on record: at 1 µM.
Assay [20] addresses Tyrosine-protein kinase SYK (Homo sapiens) (UniProt P43405). The settings on record: at 0.1 µM.

The structures appear in SMILES notation.

One may read the inhibition as the drop in the measured response relative to a control, in per cent.

Sequence of Proto-oncogene tyrosine-protein kinase Src (Homo sapiens) (P12931 2-536 limits assumed): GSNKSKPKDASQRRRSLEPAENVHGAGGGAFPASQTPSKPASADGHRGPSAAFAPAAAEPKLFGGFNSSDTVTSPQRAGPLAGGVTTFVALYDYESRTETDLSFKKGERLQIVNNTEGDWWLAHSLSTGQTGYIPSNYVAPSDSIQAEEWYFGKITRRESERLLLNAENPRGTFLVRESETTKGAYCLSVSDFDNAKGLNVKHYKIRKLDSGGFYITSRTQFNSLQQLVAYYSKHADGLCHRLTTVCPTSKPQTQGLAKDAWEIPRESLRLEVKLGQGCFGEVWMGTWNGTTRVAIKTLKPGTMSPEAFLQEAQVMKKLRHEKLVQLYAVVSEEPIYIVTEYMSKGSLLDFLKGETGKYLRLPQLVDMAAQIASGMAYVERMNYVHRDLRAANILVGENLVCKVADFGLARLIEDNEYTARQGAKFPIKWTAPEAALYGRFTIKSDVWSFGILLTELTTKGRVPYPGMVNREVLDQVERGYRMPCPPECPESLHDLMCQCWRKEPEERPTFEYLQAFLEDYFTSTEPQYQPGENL
Sequence of Proto-oncogene tyrosine-protein kinase ROS (Homo sapiens) (P08922 whole entry): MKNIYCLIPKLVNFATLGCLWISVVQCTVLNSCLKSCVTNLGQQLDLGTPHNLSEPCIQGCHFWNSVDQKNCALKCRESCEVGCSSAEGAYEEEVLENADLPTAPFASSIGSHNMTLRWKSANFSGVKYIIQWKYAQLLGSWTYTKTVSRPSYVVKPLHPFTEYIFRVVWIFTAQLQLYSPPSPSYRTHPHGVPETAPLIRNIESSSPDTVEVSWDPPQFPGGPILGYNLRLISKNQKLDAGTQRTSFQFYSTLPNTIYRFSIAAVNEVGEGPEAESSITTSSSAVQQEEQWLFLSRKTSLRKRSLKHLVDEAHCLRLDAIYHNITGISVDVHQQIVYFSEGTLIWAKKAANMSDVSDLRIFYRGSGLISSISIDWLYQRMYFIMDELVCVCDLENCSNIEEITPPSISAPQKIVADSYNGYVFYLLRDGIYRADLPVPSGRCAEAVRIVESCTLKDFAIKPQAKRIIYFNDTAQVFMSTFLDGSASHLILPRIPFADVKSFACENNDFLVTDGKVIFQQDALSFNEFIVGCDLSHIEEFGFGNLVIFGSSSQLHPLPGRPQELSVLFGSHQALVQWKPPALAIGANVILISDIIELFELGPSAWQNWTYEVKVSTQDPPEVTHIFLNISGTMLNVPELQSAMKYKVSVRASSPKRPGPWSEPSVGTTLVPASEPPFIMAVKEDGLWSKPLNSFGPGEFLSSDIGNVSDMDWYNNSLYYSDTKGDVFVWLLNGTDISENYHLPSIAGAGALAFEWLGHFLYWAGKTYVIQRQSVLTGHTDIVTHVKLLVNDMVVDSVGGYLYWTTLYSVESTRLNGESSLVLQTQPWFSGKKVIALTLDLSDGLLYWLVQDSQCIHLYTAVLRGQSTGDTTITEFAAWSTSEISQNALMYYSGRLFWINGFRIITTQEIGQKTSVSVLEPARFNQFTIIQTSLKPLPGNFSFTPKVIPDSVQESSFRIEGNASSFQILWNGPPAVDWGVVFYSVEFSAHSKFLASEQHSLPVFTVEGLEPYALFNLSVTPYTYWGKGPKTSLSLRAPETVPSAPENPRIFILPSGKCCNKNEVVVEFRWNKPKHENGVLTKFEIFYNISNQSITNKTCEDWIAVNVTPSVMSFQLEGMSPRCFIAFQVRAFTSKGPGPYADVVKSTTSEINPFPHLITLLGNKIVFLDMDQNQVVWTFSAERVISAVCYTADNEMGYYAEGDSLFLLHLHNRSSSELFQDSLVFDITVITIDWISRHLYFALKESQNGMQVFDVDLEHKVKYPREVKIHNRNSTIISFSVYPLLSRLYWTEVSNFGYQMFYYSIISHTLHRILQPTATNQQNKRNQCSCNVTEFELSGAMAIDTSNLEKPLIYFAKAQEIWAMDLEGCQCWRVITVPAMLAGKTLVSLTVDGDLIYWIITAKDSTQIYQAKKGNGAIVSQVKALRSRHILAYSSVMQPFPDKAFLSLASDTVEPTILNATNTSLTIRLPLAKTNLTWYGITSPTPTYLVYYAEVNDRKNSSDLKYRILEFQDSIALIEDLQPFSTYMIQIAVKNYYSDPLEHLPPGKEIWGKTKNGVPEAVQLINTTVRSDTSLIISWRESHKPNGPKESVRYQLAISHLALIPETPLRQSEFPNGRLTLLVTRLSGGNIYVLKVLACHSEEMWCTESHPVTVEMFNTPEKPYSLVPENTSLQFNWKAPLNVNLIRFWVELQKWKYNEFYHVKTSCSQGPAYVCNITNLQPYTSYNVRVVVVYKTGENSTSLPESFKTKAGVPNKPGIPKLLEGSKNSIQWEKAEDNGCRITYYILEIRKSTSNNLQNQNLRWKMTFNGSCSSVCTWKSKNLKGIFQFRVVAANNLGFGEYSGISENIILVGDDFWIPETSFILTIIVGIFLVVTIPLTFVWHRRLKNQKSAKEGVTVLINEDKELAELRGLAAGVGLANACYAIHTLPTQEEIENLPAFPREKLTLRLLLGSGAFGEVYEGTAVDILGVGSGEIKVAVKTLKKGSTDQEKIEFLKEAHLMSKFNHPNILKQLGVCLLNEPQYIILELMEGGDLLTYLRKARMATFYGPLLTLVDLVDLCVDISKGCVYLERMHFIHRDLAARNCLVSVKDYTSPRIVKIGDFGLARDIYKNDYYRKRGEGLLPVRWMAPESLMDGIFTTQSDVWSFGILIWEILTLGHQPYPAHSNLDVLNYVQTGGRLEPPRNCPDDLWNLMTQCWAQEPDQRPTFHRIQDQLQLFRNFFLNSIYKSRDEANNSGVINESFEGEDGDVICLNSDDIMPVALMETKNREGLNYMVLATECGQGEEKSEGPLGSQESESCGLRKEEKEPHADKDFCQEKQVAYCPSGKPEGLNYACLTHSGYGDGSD
Sequence of Macrophage-stimulating protein receptor (Homo sapiens) (Q04912 25-304 limits assumed): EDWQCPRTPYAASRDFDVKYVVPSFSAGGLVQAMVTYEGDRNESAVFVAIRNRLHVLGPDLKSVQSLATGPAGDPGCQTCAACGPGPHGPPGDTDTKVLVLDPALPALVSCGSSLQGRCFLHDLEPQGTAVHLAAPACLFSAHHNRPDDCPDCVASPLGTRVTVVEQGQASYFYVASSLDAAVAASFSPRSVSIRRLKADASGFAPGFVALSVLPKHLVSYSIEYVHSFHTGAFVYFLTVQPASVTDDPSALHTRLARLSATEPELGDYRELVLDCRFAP
Sequence of Macrophage-stimulating protein receptor (Homo sapiens) (Q04912 310-1400 limits assumed): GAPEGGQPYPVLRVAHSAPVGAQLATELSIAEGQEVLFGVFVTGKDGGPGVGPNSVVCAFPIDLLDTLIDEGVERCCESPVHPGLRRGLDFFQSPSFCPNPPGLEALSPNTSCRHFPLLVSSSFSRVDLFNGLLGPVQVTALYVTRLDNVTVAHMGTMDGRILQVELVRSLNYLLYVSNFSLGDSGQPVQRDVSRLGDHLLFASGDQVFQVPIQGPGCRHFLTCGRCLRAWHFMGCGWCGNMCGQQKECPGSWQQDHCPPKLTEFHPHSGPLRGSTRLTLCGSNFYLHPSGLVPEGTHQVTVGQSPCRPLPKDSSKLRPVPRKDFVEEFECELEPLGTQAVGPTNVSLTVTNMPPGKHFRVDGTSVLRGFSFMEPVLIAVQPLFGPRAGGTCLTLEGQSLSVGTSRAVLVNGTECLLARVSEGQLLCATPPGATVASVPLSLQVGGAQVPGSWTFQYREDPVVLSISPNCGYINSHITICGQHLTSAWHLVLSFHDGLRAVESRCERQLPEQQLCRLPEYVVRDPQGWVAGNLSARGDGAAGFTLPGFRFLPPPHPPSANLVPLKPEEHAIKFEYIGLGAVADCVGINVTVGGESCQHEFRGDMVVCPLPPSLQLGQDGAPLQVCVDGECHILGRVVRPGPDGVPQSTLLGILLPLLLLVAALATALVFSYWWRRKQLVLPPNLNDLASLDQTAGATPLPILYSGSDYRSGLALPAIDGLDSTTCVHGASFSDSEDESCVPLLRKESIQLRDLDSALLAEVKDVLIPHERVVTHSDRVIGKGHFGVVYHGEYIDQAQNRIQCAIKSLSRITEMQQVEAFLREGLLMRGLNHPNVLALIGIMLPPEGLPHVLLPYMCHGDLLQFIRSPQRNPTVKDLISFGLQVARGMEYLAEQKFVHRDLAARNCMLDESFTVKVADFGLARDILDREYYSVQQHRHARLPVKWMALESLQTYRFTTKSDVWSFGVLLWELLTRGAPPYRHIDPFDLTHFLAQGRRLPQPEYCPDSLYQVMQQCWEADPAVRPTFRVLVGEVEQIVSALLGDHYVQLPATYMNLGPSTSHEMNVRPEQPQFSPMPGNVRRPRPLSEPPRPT
Sequence of Tyrosine-protein kinase FRK (Homo sapiens) (P42685 whole entry): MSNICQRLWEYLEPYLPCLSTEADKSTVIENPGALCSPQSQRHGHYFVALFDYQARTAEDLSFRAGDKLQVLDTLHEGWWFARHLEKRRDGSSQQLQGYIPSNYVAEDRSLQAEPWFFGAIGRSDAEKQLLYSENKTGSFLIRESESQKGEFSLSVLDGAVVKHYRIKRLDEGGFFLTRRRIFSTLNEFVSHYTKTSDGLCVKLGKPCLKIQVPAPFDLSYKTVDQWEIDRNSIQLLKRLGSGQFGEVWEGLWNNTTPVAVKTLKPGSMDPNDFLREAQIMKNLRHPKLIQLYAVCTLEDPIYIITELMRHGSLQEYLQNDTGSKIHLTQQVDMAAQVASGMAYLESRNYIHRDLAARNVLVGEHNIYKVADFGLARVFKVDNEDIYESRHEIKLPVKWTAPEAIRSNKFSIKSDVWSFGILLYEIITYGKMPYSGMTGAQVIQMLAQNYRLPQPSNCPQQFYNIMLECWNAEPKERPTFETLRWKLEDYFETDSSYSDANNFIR

Take `N#Cc1c(NC(=O)c2ccc(F)cc2)sc2c1CCCC2`: the inhibition in assay [1] turned out to be 5.64%; in assay [2], 0.6%; in [3], 1.01%; in assay [4] it was 1%; in assay [5], 1.23%; in assay [6] it was 0.59%. Also, the inhibition was -0.03% in assay [7]; 1.83% in assay [8]; 2.29% in [9]; 1.07% in assay [10]; 7.62% in assay [11]; 1.04% in assay [12]. The inhibition in [13] was 2.12%; in assay [14] it was 0.38%; in assay [15] it was 4.13%; in assay [16] it was 4.79%; in [17] it was 1.56%; in assay [18], -1.11%. Besides, the inhibition in [19] is -0.62%; in assay [20], -2.1%.

As to `CC(=O)NCc1cccc(C#Cc2cncnc2Nc2ccc(OCc3cccc(F)c3)c(Cl)c2)c1`, the inhibition amounted to 6.15% in assay [1]; 1.61% in [2]; 1.03% in assay [3]; 3.96% in assay [4]; 0.92% in assay [5]; 3.99% in [6]. Besides, the inhibition in assay [7] turned out to be 20.2%; in assay [8] it was 2.58%; in [9], 6.73%; in [10], 1.6%; in assay [11], 3.42%; in assay [12], 5.44%. Also, the inhibition stood at 5.62% in assay [13]; 3.92% in assay [14]; 4.54% in [15]; 0.53% in assay [16]; 2.01% in assay [17]; 0.33% in assay [18]. Besides, the inhibition in [19] is -1.05%; in assay [20] it was -2.37%.

Turning to `NS(=O)(=O)c1ccc(Nc2ncc(-c3ccccc3)o2)cc1`, the inhibition turned out to be 46.6% in assay [1]; 1.2% in assay [2]; 1.36% in assay [3]; 10.6% in assay [4]; 19.8% in assay [5]; 3.66% in assay [6]. Besides, the inhibition in [7] came to 7.66%; in assay [8], 3.57%; in assay [9], 10%; in [10] it was 0.77%; in [11] it was 7.3%; in assay [12], 4%. Moreover, the inhibition was 6.45% in [13]; 3.2% in assay [14]; 13.1% in [15]; 1.97% in assay [16]; 18.3% in [17]; -0.76% in [18]. Moreover, the inhibition came out at 0.22% in assay [19] and 3.95% in assay [20].

As to `COc1ccc(-c2cc(-c3c[nH]nc3-c3ccccn3)ccn2)cc1`, the inhibition in assay [1] was 31.9%; in [2] it was 3.08%; in assay [3], 2.92%; in assay [4], 7.68%; in assay [5], 13.9%; in [6], 5.33%. Further, the inhibition in assay [7] turned out to be 5.9%; in assay [8], 4.29%; in assay [9], 5.73%; in [10], 6.24%; in [11], 17.4%; in [12] it was 2.4%. The inhibition in assay [13] was 21.3%; in assay [14] it was 3.05%; in assay [15], 8.62%; in assay [16], 0.76%; in assay [17], 11.1%; in [18], -2.06%. Besides, the figures for the inhibition in assay [19] and in assay [20] were 0.71% and -6.85%, respectively.

As for `CN1CCC(n2cnc(-c3ccc(F)cc3)c2-c2ccnc(Nc3ccccc3)n2)CC1`, the inhibition worked out at 44.7% in assay [1]; 0.85% in assay [2]; 1.83% in assay [3]; 4.25% in [4]; 5.64% in assay [5]; 6.59% in [6]. Moreover, the inhibition in assay [7] was 18.3%; in [8] it was 4.17%; in assay [9], 7.13%; in [10], 7.03%; in assay [11], 36.2%; in assay [12] it was 2.65%. Further, the inhibition in assay [13] worked out at 4%; in assay [14] it was 1.54%; in assay [15], 4%; in assay [16] it was 9.92%; in assay [17], 11.8%; in [18], 1.77%. Also, the inhibition in [19] is 3.09%; in assay [20], 1.08%.

`c1ccc(COc2ccc(Nc3ncnc4ccc(-c5ccco5)cc34)cc2)cc1`: the inhibition in assay [1] is 0.57%; in assay [2], -0.18%; in assay [3], 0.89%; in assay [4], -2.12%; in [5], 1.9%; in assay [6], 1.71%. Moreover, the inhibition in [7] amounted to 2.96%; in assay [8], 1.93%; in [9] it was 2.59%; in assay [10] it was 1.88%; in assay [11], 1.21%; in assay [12] it was 4.01%. Also, the inhibition turned out to be 7.76% in [13]; 2.59% in assay [14]; 3.28% in [15]; 0.54% in assay [16]; 1.64% in assay [17]; 0.68% in assay [18]. In addition, the inhibition in [19] was 0.99%; in [20], -0.45%.

As for `CCN1CCC(CC(=O)Nc2n[nH]c3nnc(-c4cccc(F)c4F)cc23)CC1`, the inhibition is 5.87% in assay [1]; 0.59% in assay [2]; -2.06% in assay [3]; 2.01% in assay [4]; 2.8% in assay [5]; 3.04% in [6]. Also, the inhibition is 1.36% in [7]; 3.31% in assay [8]; 3.73% in assay [9]; 4.22% in assay [10]; 6.9% in assay [11]; -3.31% in assay [12]. Besides, the inhibition in [13] was 1.81%; in assay [14], 1.13%; in assay [15] it was 3.93%; in [16], 5.1%; in [17] it was 0.53%; in assay [18], -0.09%. Also, the inhibition is 0.68% in assay [19] and -0.02% in [20].

Turning to `NS(=O)(=O)c1ccc(N/N=C2\C(=O)Nc3ccc4ncccc4c32)cc1`, the inhibition in [1] turned out to be 82.8%; in [2] it was 0.32%; in assay [3] it was 4.11%; in assay [4], 6.43%; in assay [5] it was 43.2%; in assay [6] it was 37.3%. Moreover, the inhibition in assay [7] amounted to 78.9%; in assay [8], 57.7%; in [9] it was 82.7%; in assay [10] it was 45.3%; in assay [11], 77.7%; in assay [12], 2.25%. Also, the inhibition in [13] was 13.3%; in [14] it was 8.1%; in assay [15], 35.3%; in assay [16] it was 19.3%; in assay [17] it was 71.1%; in assay [18] it was -0.11%. Moreover, the inhibition was 3.96% in assay [19] and -9.38% in assay [20].

As for `Nc1nc(-c2cccc(Cl)c2)c(-c2ccc3ncccc3n2)s1`, the inhibition in assay [1] came to 15%; in [2], 3.21%; in [3], 3.32%; in assay [4] it was 10.4%; in [5], 14.5%; in [6], 4.79%. In addition, the inhibition in assay [7] is 5.99%; in assay [8], 8.87%; in assay [9], 14.1%; in [10] it was 3.93%; in assay [11], 15.2%; in [12], 4.75%. The inhibition in assay [13] was 10.5%; in assay [14], 6.74%; in assay [15], 11.4%; in assay [16] it was 4.18%; in [17], 13.6%; in [18], -1.79%. Moreover, the inhibition in assay [19] is -1.08%; in assay [20], -2.15%.

Regarding `CCn1c(-c2nonc2N)nc2cnc(Oc3cccc(NC(=O)c4ccc(N(C)C)cc4)c3)cc21`, the inhibition in assay [1] came to 6.43%; in assay [2], 1.12%; in [3], 0.64%; in assay [4] it was 1.13%; in assay [5] it was 3.58%; in assay [6], 3.06%. The inhibition was 4.26% in [7]; 3.42% in assay [8]; 6.51% in [9]; 3.78% in assay [10]; 1.39% in assay [11]; 1.95% in assay [12]. Moreover, the inhibition in [13] was 1.27%; in assay [14] it was 2.49%; in [15] it was 3.39%; in assay [16], 3.64%; in assay [17] it was 1.89%; in assay [18], -0.5%. The inhibition in assay [19] was 6.2%; in assay [20], -1.42%.

Take `c1ccc(-c2nc3n(c2-c2ccc4c(c2)OCO4)CCC3)nc1`: the inhibition in [1] is 4.62%; in [2], 0.91%; in assay [3], 0.2%; in [4], 5.1%; in [5] it was 6.96%; in assay [6], 2.81%. Also, the inhibition in [7] was 4.44%; in assay [8] it was 1.37%; in assay [9], 1.16%; in assay [10] it was 2.63%; in assay [11], 1.82%; in [12], 0.69%. In addition, the inhibition in assay [13] is 1.59%; in [14], 4.52%; in [15] it was 4.91%; in assay [16] it was -7.85%; in [17] it was 2.73%; in [18] it was -0.53%. Moreover, the inhibition in assay [19] was -1.55%; in assay [20] it was -1.33%.

In the case of `COc1cc(N2CCN(C(C)C)CC2)ccc1Nc1nc(Nc2ccc(F)cc2C(N)=O)c2cc[nH]c2n1`, the inhibition in assay [1] was 26.9%; in [2], 2.93%; in assay [3] it was 12.7%; in [4], 95.5%; in assay [5] it was 97.8%; in assay [6] it was -3.34%. In addition, the inhibition in [7] worked out at 9.44%; in assay [8], 8.15%; in assay [9], 43.8%; in [10], 4.48%; in assay [11], 16.6%; in [12] it was 0.61%. Also, the inhibition was -0.44% in assay [13]; 51.8% in assay [14]; 81.8% in assay [15]; 6.34% in assay [16]; 10.4% in [17]; 1.36% in [18]. Further, the inhibition in [19] is 7.98%; in assay [20], 0.19%.

As for `CN1CCC(n2cnc(-c3ccc(F)cc3)c2-c2ccnc(N)n2)CC1`, the inhibition was 29.6% in assay [1]; 0.15% in assay [2]; 1.13% in assay [3]; -2.24% in assay [4]; 6.37% in assay [5]; 5.6% in assay [6]. For the same compound, the inhibition is 18.7% in [7]; 1.63% in [8]; 13.3% in assay [9]; 4.75% in [10]; 27.5% in [11]; 5.16% in assay [12]. Also, the inhibition in assay [13] is -2.05%; in assay [14], 2.9%; in assay [15], 15.1%; in assay [16] it was 1.96%; in assay [17], 10.6%; in [18], 1.38%. For the same compound, the inhibition in [19] stood at 0.46%; in [20], 2.67%.
